BL2 CD40 inh: CD40 pathway inhibition in BL2 cells. AID 1053188. inhibition, % at 10 µM. BL2 NF-kB luciferase reporter, CD40L-induced, 4 h. hit rate 0.94% among 83,000;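 active = mean inhibition of at least 50% with a set share of replicates also reaching that level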
A number is an active result; - = inactive. Only a selection was taken, and hits are over-represented in it overall.

SMILES	BL2 CD40 inh
OC[C@H]1Nc2ccc(C#Cc3cccnc3)cc2[C@H]2NCC[C@H]21	-
CC(=O)N1C[C@@H]2N[C@H](C1)C2c1ccccc1 (stereo partly drawn)	-
C[C@H]1CN([C@@H](C)CO)C(=O)c2c(c3ccccc3n2C)-c2ccccc2CO[C@H]1CN(C)C(=O)Oc1ccccc1	-
CCCCC1C(=O)NC(=S)N(C)C1=O (stereo not drawn)	33
O=C1Nc2cc(Cl)c(Cl)cc2N2CCNCC12 (stereo not drawn)	-
COC(=O)[C@H]1[C@H](CO)[C@H]2Cn3c(cccc3=O)[C@@H]1N2CCc1ccccc1	-
COc1ccccc1CN1[C@H](CO)[C@@H](c2ccccc2)C12CN(C(=O)Cc1ccccc1)C2	-
COc1ccc2[nH]c(C)c(CCNCc3cn(C)c4ccccc34)c2c1	-
COc1ccc2[nH]cc(CCN)c2c1	-
O=C1CNC[C@@H]2[C@H](c3ccc(Br)cc3)[C@@H](CO)N12	-
O=C(O)[C@H]1[C@H](CO)[C@H]2Cn3c(ccc(-c4ccc(F)cc4)c3=O)[C@@H]1N2CC1CCCCC1	-
NC(=O)c1c(Br)n(C2OC(CO)C(O)C2O)c2ncnc(N)c12 (stereo not drawn)	56
COc1ccc2[nH]c3c(c2c1)CCN=C3C	58
OCC1OC(n2cnc3cc(Cl)c(Cl)cc32)C(O)C1O (stereo not drawn)	47
O=C(Cc1ccncc1)N1CCCCN2[C@H](CO)[C@H](c3ccc(C#Cc4ccccc4F)cc3)[C@H]2C1	-
Cc1cccc(S(=O)(=O)N2[C@@H]3c4ccc(-c5ccc(F)cc5)c(=O)n4C[C@H]2[C@H](CO)[C@H]3C(=O)O)c1	-
O=C(Cc1ccccn1)N1CCCCN2[C@H](C1)[C@@H](c1ccc(-c3ccccc3F)cc1)[C@@H]2CO	-
CN1C2CN(CC(F)(F)F)CC1C2c1ccc(Br)cc1 (stereo not drawn)	-
COC(=O)[C@@H]1[C@@H](CO)[C@@H]2Cn3c(cccc3=O)[C@H]1N2Cc1nccs1	-
Cc1c(C(=O)c2cccc3ccccc23)c2cccc3c2n1[C@@H](CN1CCOCC1)CO3	-
CC(C)NC(=O)N1C[C@@H]2C(c3ccccc3)[C@H](C1)N2CC1CC1 (stereo partly drawn)	-
N#Cc1c(Br)n(C2OC(CO)C(O)C2O)c2ncnc(N)c12 (stereo not drawn)	83
COc1cccc(CN2CC3(C2)[C@H](c2ccccc2)[C@H](CO)N3C(=O)Cc2ccccc2)c1	-
C[C@H](CO)N1C[C@H](C)[C@@H](CN(C)C(=O)Oc2ccccc2)OCc2ccccc2-c2c(n(C)c3ccccc23)C1=O	-
O=C1CNC[C@@H]2[C@@H](c3ccc(Br)cc3)[C@@H](CO)N12	-
SMILES	BL2 CD40 inh
C=CCN1[C@@H]2CN(C(=O)NC(C)C)C[C@H]1C2c1ccccc1 (stereo partly drawn)	-
C(=C\c1ccccc1)/CN1CCN(CCOC(c2ccccc2)c2ccccc2)CC1	-
CC(=O)N1C2CN(C)CC1C2c1ccc(Br)cc1 (stereo not drawn)	-
CC(C)=CCCN1CCC(NC(=O)[C@](O)(c2ccccc2)C2CCCC2)CC1	-
O=C1CNC[C@H]2[C@@H](c3ccc(Br)cc3)[C@@H](CO)N12	-
COc1cccc(-c2ccc([C@@H]3[C@H](CO)N4CCCCN(C(=O)Cc5ccncc5)C[C@@H]34)cc2)c1	-
COc1cc2cc(C(=O)N3CC(COS(C)(=O)=O)c4ccc(O)cc43)[nH]c2c(OC)c1OC (stereo not drawn)	91
COC(=O)[C@@H]1[C@@H](CO)[C@@H]2Cn3c(ccc(-c4cccc(F)c4)c3=O)[C@H]1N2Cc1ccncc1	-
C/C=C/c1ccc(C2[C@@H]3CN(C(=O)CN(C)C)C[C@H]2N3)cc1 (stereo partly drawn)	-
C#CCN1C(C)=C(C(=O)CCO)C(c2cccc(-n3oo3)c2)C(C(=O)OC)=C1C (stereo not drawn)	-
O=C([C@H]1N[C@H]2c3cccc(=O)n3C[C@H]2[C@@H]1CO)N1CCCCC1	-
CN1C[C@@H]2N[C@H](C1)C2c1ccc(Br)cc1 (stereo partly drawn)	-
CCNC(=O)[C@H]1O[C@@H](n2cnc3c(N)ncnc32)[C@H](O)[C@@H]1O	-
CC1CC(C)(O)CC(C(O)CC2CC(=O)NC(=O)C2)C1=O (stereo not drawn)	96
COc1ccc(CC2C(=O)NC(C)C(=O)N(C)C3C(=O)N(C)C(Cc4ccc(O)c(c4)Oc4ccc(cc4)C3O)C(=O)NC(C)C(=O)NC(C)C(=O)N2C)cc1 (stereo not drawn)	124
